Laboratory results as given in PubChem BioAssay AID504848 (National Center for Advancing Translational Sciences (NCATS), 2011).
In all, about 2,300 compounds went through this assay and about 1,400 (61%) were called active. Not shown: some 29% with an inconclusive outcome. So high a share suggests a set chosen from earlier hits. Some of the results follow. Values without a mark were called inactive. Calls come from the whole dose curve; as a rule, active = well fitted inhibition curve with a large enough effect; inconclusive = small, poorly fitted or top-dose-only effect, or effect the other way; inactive = no such curve, though single readings can be large or run the other way.

Assay: Confirmation screen for delayed death inhibitors of the malarial parasite plastid, 96 hour incubation; note: nearly all actives have a fitted effect of over 60% in size
Conditions: P. falciparum luciferase growth in erythrocytes; series mostly up to 28.7 µM; activity change, negative = inhibition: at the top concentration
Method in brief: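 Erythrocytes infected with luciferase-expressing P. falciparum (2% hematocrit, 0.1% parasitemia final) in RPMI 1640 with 0.5% Albumax, exposed to compounds 96 h at 37 C, 5% CO2. Growth inhibition read as decreased luciferase luminescence.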
% is set by controls: 0 for no effect and ±100 for the full control effect; potency is the fitted concentration of half-maximal effect.

Compound	Potency	activity change, negative = inhibition [%]
CCc1ccc(-c2cn(C3CCCCC3)c(=S)[nH]2)cc1	6.31 µM (active)	–
O=S(=O)(c1cccs1)N1CCN(c2ccnc3cc(Cl)ccc23)CC1	4.47 µM (active)	–
CSc1ncccc1C(=O)NC1CC(C)(C)Cc2c1cnn2-c1ccccc1C (configuration not stated)	11.2 µM (active)	–
COc1ccc(CN(CCC(c2ccccc2)c2ccco2)C(=O)c2ccco2)cc1 (configuration not stated)	8.91 µM (active)	–
CCOc1ccc(C(=O)Nc2ccc(N3CCN(C)CC3)cc2)cc1	15.8 µM (active)	–
O=[N+]([O-])c1cncc([N+](=O)[O-])c1Nc1cccc(O)c1	12.6 µM (active)	–
CCOC(=O)C1=C(C)NC(C)=C(C(=O)OCC)C1c1cc(N)ccc1OC(F)F	5.62 µM (active)	–
Cc1c(NC(=S)NC(=O)C(C)(C)C)c(=O)n(-c2ccccc2)n1C	–	1.52
Cc1ccc(CN2CCC(CNS(=O)(=O)c3ccc(-c4ccc(=O)[nH]n4)s3)CC2)cc1	5.01 µM (active)	–
Cn1c(=O)c(=O)n(C)c2cc(N3CCCCC3)c(NS(=O)(=O)c3ccc(Br)cc3)cc21	12.6 µM (active)	–
Cc1ccc(CCNC(=O)C2CCN(S(=O)(=O)c3ccc4c(c3)NC(=O)CO4)CC2)cc1	10 µM (active)	–
S=C(Nc1ccccc1Cl)N(Cc1ccccc1)Cc1cccnc1	11.2 µM (active)	–
O=C(CCN1C(=O)c2ccccc2C1=O)C1=NN[C@@H]2C(=O)N(c3ccc(F)cc3)C(=O)[C@H]12	–	22.9
COc1ccccc1-n1nnnc1S(=O)(=O)Cc1ccc(Cl)cc1	7.08 µM (active)	–
CCCCCCCn1c(=O)c(C(=O)OC)c(N)c2ccccc21	6.31 µM (active)	–
Cc1occc1C(=O)NC1CCCN(Cc2ccc(CC(C)C)cc2)C1 (configuration not stated)	12.6 µM (active)	–
Cn1cc([N+](=O)[O-])c(C(=O)Nc2nccs2)n1	–	-17.4
Cc1ccn2c(NC3CCCC3)c(-c3ccccn3)nc2c1	3.16 µM (active)	–
CCOC(=O)Cn1c(S(=O)(=O)Cc2cccc(F)c2)nc(-c2ccccc2)c1-c1ccccc1	7.08 µM (active)	–

Compound	Potency	activity change, negative = inhibition [%]
CCN1CCN(c2ncnc3c2c(-c2ccccc2)cn3-c2ccc(F)cc2)CC1	10 µM (active)	–
CO[C@H](C(=O)[C@@H](O)[C@@H](C)O)C1Cc2cc3cc(O[C@H]4C[C@@H](O[C@H]5C[C@@H](O)[C@H](O)[C@@H](C)O5)[C@@H](O)[C@@H](C)O4)c(C)c(O)c3c(O)c2C(=O)[C@H]1O[C@H]1C[C@@H](O[C@H]2C[C@@H](O[C@H]3C[C@](C)(O)[C@H](O)[C@@H](C)O3)[C@H](O)[C@@H](C)O2)[C@H](O)[C@@H](C)O1 (some centres not stated)	0.562 µM (active)	–
COc1ccc(NC2CCCN(C(=O)CCc3ccncc3)C2)cc1OC (configuration not stated)	–	-18.3
COc1ccccc1N1CCN(CCCCN2C(=O)C3CCCCN3C2=O)CC1 (configuration not stated)	12.6 µM (active)	–
COc1ccc(N2CCc3c(C)nc4c(OC)cc(OC)cc4c32)c(OC)c1	5.01 µM (active)	–
O=C(C[n+]1cc(Br)cc2ccccc21)c1ccccc1	5.01 µM (active)	–
COc1cc2cc(CN(CCc3ccccc3C)C(=S)NCCCN3CCOCC3)c(=O)[nH]c2cc1OC	4.47 µM (active)	–
Cc1c(C(=O)N2CCC(n3nccc3NC(=O)C3CC3)CC2)[nH]c2ccc(Cl)cc12	14.1 µM (active)	–
CC1=C(C(=O)NC2CC(C)(C)Cc3c2cnn3-c2ccc(C)cc2)OCCO1 (configuration not stated)	11.2 µM (active)	–
Cc1c(Cc2ccccc2)c(=O)oc2cc(OC(C)C(=O)NCC3CCC(C(=O)O)CC3)c(Cl)cc12 (configuration not stated)	10 µM (active)	–
Fc1ccc2cnc(-c3ccccc3)c(-c3ccc(C(F)(F)F)cc3)c2c1	14.1 µM (active)	–
O=C(c1ccc(S(=O)(=O)Cc2cc(F)ccc2F)c([N+](=O)[O-])c1)N1CCCC1	7.94 µM (active)	–
NC1=NC[C@@H](Cc2ccc(O)cc2)N1CCc1cccc(F)c1	3.98 µM (active)	–
OCC1(CCOc2ccccc2)CCN(Cc2nc3ccc(F)cc3[nH]2)CC1	12.6 µM (active)	–
Cc1ccc(CNS(=O)(=O)c2ccc(C)s2)cc1	–	25.7
COc1cccc2sc(Nc3nnc(-c4ccc(F)cc4)o3)nc12	7.08 µM (active)	–
COc1ccc2[nH]cc(C(=O)CCl)c2c1	12.6 µM (active)	–
CCc1ccc(-c2nc3ccc(Br)cc3c(C(=O)O)c2C)s1	–	-11.4
O=[N+]([O-])/C=C\c1ccc(N2CCCC2)c(F)c1	–	-25.7

Compound	Potency	activity change, negative = inhibition [%]
CCOC(=O)c1c(C)c(-c2ccccc2)n(CC(=O)NCCCN(CC)CC)c1C	11.2 µM (active)	–
O=C(NC1CCCC1)C1CC(=O)N(CCc2ccccc2)C1 (configuration not stated)	–	-58
COc1cc(/C=C2\COC/C(=C\c3cc(OC)c(OC)c(OC)c3)C2=O)cc(OC)c1OC	2.51 µM (active)	–
CCOC(=O)Nc1ccc2c(CNC(C)c3ccccc3OC)cc(=O)oc2c1 (configuration not stated)	12.6 µM (active)	–
Cc1ccc(C(=O)NC2CCCC2)cc1S(=O)(=O)N1CCCCC1	8.91 µM (active)	–
COc1cc(OC)cc(C(=O)Nc2ccc3c(c2)CCCN3C(=O)c2cccs2)c1	11.2 µM (active)	–
CC(=O)N1CCSc2ccc(S(=O)(=O)Nc3ccc(C)cc3)cc21	12.6 µM (active)	–
O=C(C=C=Nc1ccccc1)C(=O)N=C=Cc1ccccc1	7.94 µM (active)	–
CCOC(=O)C1CCN(c2cc3c(cc2NC(=O)c2ccccc2Cl)n(C)c(=O)n3C)CC1	7.94 µM (active)	–
O=Nc1c(-c2c(O)[nH]c3cc(Br)ccc23)[nH]c2ccccc12	3.16 µM (active)	–
CC(C)OCCCNc1ncnc2c1[nH]c1ccc(F)cc12	4.47 µM (active)	–
O=C(Nc1ccccc1[N+](=O)[O-])c1cc(S(=O)(=O)N2CCOCC2)cs1	14.1 µM (active)	–
N#Cc1ccccc1S(=O)(=O)N1CCC(C(=O)NCc2ccccc2CN2CCCC2)CC1	14.1 µM (active)	–
CCCN(CCC)c1ccc(CC(=O)NC(C)Cc2ccccc2)cc1 (configuration not stated)	12.6 µM (active)	–
Fc1ccccc1C1c2[nH]c3ccccc3c2CCN1Cc1cccn1-c1ncccn1 (configuration not stated)	12.6 µM (active)	–
COC(=O)C(=Cc1ccccc1[N+](=O)[O-])C(=O)OC	3.98 µM (active)	–
COc1ccc(OCCOc2ccc(S(=O)(=O)N3CCCC3)cc2C(N)=O)cc1	10 µM (active)	–
CCOC(=O)c1cc(-c2ccc(C)cc2)n(CCC(=O)NCCN(C)C)c1C	10 µM (active)	–
CC(=O)N1CCc2cc(S(=O)(=O)NCCC(=O)N3CCN(c4ccccn4)CC3)ccc21	7.94 µM (active)	–
